# Reference: paper PMC5540273 (PLoS ONE, 2017)
# What was measured:
# Details in all cases: concentration: 1 μM, replicates: in singlicate; n = 1
# DLK = tested on: T1, DLK
# T1 construct: gene MAP3K12
# DMPK2 = tested on: T2, DMPK2
# T2 construct: gene CDC42BPG
# DMPK = tested on: DMPK
# DRAK1 = tested on: T3, DRAK1
# T3 construct: gene STK17A
# DRAK2 = tested on: T4, DRAK2
# T4 construct: gene STK17B
# DYRK1A = tested on: DYRK1A
# DYRK1B = tested on: DYRK1B
# DYRK2 = tested on: DYRK2
# EGFR = tested on: EGFR
# EIF2AK1 = tested on: EIF2AK1
# EPHA1 = tested on: EPHA1
# EPHA2 = tested on: EPHA2
# EPHA3 = tested on: EPHA3
# EPHA4 = tested on: EPHA4
# EPHA5 = tested on: EPHA5
# EPHA6 = tested on: EPHA6
# EPHA7 = tested on: EPHA7
# EPHA8 = tested on: EPHA8
# EPHB1 = tested on: EPHB1
# EPHB2 = tested on: EPHB2
# 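Also: KINOMEscan kinase panel screen.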
Structure (SMILES),%Inh (DLK) [%],%Inh (DMPK2) [%],%Inh (DMPK) [%],%Inh (DRAK1) [%],%Inh (DRAK2) [%],%Inh (DYRK1A) [%],%Inh (DYRK1B) [%],%Inh (DYRK2) [%],%Inh (EGFR) [%],%Inh (EIF2AK1) [%],%Inh (EPHA1) [%],%Inh (EPHA2) [%],%Inh (EPHA3) [%],%Inh (EPHA4) [%],%Inh (EPHA5) [%],%Inh (EPHA6) [%],%Inh (EPHA7) [%],%Inh (EPHA8) [%],%Inh (EPHB1) [%],%Inh (EPHB2) [%]
Cc1cccc(-c2nc(Nc3ccc4c(cnn4C)c3)c3ccccc3n2)n1 [GW876731],0,22,8,7,3,0,20,11,0,0,6,0,0,0,1,0,0,0,3,6
COC(=O)c1c(-c2ccccc2)c2cc(Br)ccc2c(=O)n1Cc1ccc(S(C)(=O)=O)cc1,0,5,0,3,0,20,45,44,5,13,0,22,0,33,16,45,24,23,14,21
Nc1n[nH]c2ncc(-c3ccccc3)cc12 [SB-517081],27,0,0,34,0,17,0,30,0,18,0,2,0,0,0,0,5,10,18,14
COc1cc2ncn(-c3cc(OCCCc4ccccc4)c(C(N)=O)s3)c2cc1OC [GSK205189],0,0,0,0,0,7,0,0,15,1,0,0,0,3,1,5,5,17,4,0
CCCC(=O)Nc1n[nH]c2ncc(-c3cccc4ccccc34)cc12 [SB-642057],0,4,0,0,0,30,0,4,20,13,0,0,0,2,0,0,4,1,15,19
COc1cc(OC)cc(-c2cc3cnc(N)nc3nc2NC(=O)NC(C)(C)C)c1,4,0,16,0,0,0,16,0,,4,28,0,0,0,0,0,0,0,0,0
CCn1c(-c2ccoc2)nc2cnccc21 [SB-733887],7,0,0,0,0,10,13,6,24,8,9,0,0,9,0,7,12,24,19,0
COc1cccc(C2=C(N(C)c3ccccc3)C(=O)NC2=O)c1 [SB-334865],4,0,0,0,0,4,0,0,36,0,0,4,0,16,0,0,5,7,18,14
CCC(=O)c1c(-c2ccccc2)c2cc(Cl)ccc2c(=O)n1Cc1cc(C(=O)NC2CC2)n(C)n1,49,0,0,0,3,0,48,2,0,0,4,3,8,26,0,38,11,4,7,4
Nc1ncnc2c1ncn2-c1ccc(Cl)cc1 [AH2635],27,12,0,17,0,0,0,2,15,0,0,12,0,0,0,0,0,3,9,0
Cl.c1ccc(Cn2cnc3cc(Nc4ncnc5ccccc45)ccc32)cc1 [GW272142],6,11,0,0,0,17,2,21,20,0,4,0,0,12,0,10,0,10,0,0
Cc1ccc(-c2ccc3c(ccc4sc5c(c43)NC[C@@H](C)N=C5N(C)C)n2)cn1,0,0,0,0,0,0,0,0,23,7,0,0,0,0,0,0,0,0,0,0
Cc1nn2c(=O)cc(N3CCOCC3)nc2n1Cc1cccc(Cl)c1Cl [GSK2342769],12,0,0,0,0,26,29,0,25,0,10,10,0,21,0,18,0,6,0,0
CCC(=O)c1c(-c2ccccc2)c2cc(Cl)ccc2c(=O)n1Cc1cc(S(C)(=O)=O)n(CC(F)F)n1,0,0,0,0,0,0,13,17,1,0,2,0,7,2,0,2,0,0,0,0
Cc1nc(N(C)[C@H]2CN(C(=O)CC#N)CC[C@H]2C)c2cc[nH]c2n1,0,5,0,0,0,0,0,7,0,0,0,0,28,20,2,0,10,12,8,0
COc1cccc(C2=C(Nc3cccc(C(=O)O)c3)C(=O)NC2=O)c1 [SB-390770],0,4,0,0,0,14,0,0,12,0,9,23,0,10,0,11,0,0,8,9
Cc1cc(Nc2nc(-c3cccc(C)n3)nc3ccccc23)ccn1 [GW872411],0,2,0,0,0,0,2,0,0,0,0,0,18,0,0,0,0,0,0,0
Nc1ncnc2c1ncn2-c1cccc2ccccc12 [SKF-97184],0,0,0,7,0,0,30,6,45,0,0,0,0,3,0,0,0,0,0,12
O=C(NCc1cccs1)c1cc(C(=O)c2c(Cl)cccc2Cl)c[nH]1 [GW823670],0,4,6,4,0,0,16,0,0,0,0,0,1,4,0,0,0,4,4,0
COc1cccc(-n2cnc3c(N)ncnc32)c1 [SKF-97416],17,7,11,37,0,12,2,39,18,35,9,0,4,4,3,0,0,0,0,19
CCC(=O)c1c(-c2ccccc2)c2cc(Cl)ccc2c(=O)n1Cc1cc(S(C)(=O)=O)n(CCC(C)(C)O)n1,0,17,11,14,2,27,11,62,31,19,0,22,4,17,11,34,10,12,6,18
